According to PubChem BioAssay (Tox21):
Records with an inconclusive call do not appear. Where a call stands in place of a potency, no number is given. Calls of active or inactive are those of the source. Unless noted, the call rests on the fitted dose curve; in most records, active means well fitted cell-killing curve with a large enough effect in the repeat runs; inconclusive means weak or mixed curves, or effect the other way; inactive means no such curve, though single readings can be large or run the other way.

Test system: not listed separately
Assay: qHTS assay to identify small molecule agonists of the estrogen receptor alpha (ER-alpha) signaling pathway in the presence of an antagonist - cell viability counter screen (AID 1259386);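 further: cells exposed to compounds for 22 h at 37 °C before the viability read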
Settings: VM7Luc4E2 viability, CellTiter-Fluor fluorescence, 22 h; series mostly up to 92.4 µM
Outline: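 Cell viability in VM7Luc4E2 cells (endogenous full-length ER-alpha) measured by CellTiter-Fluor fluorescence in the same wells as the luciferase screen. Cells pre-cultured 5 days in charcoal-stripped serum, then treated 22 h with compounds at 15 concentrations plus 10.0nM ICI-182,780.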
Further: nearly all actives have a fitted effect of over 30% in size.

Row | SMILES | Potency | activity change, negative = cytotoxicity
1 | Nc1nc(Cl)nc2c1ncn2[C@@H]1O[C@H](CO)[C@@H](O)[C@@H]1F | inactive | 
2 | CN1Cc2cc(C(=O)N3CCC(C4CCNCC4)CC3)ccc2N[C@@H](CC(=O)O)C1=O | inactive | 
3 | O=C(NCCCN1CCOCC1)c1ccc(Cl)cc1 | inactive | 
4 | COc1cc2[nH]c(=O)[nH]c(=O)c2cc1OC | inactive | 
5 | C=CC(=O)NCOCC(C)C | inactive | 
6 | CC(C)(CCl)c1ccccc1 | inactive | 
7 | CC(=O)Nc1ccccc1C | inactive | 
8 | CC(CCO)CCc1ccccc1 (stereo not drawn) | inactive | 
9 | CC#N | inactive | 
10 | CN1CCCN=C1/C=C/c1cccs1 | inactive | 
11 | COC(=O)c1cc(S(N)(=O)=O)ccc1OC | inactive | 
12 | CO[C@H]1O[C@H](CO)[C@@H](O)[C@H](O)[C@H]1O | inactive | 
13 | CCCCN(CCCC)C(=S)SSC(=S)N(CCCC)CCCC | inactive | 
14 | COC(=O)c1cc(Cl)ccc1NS(=O)(=O)C(F)(F)F | inactive | 
15 | CC1(C)C(=O)N(Br)C(=O)N1Cl | inactive | 
16 | N#C[C@@H]1C[C@@H]2C[C@@H]2N1C(=O)[C@@H](N)C12CC3CC(CC(O)(C3)C1)C2 | inactive | 
17 | CC(CCc1ccc2c(c1)OCO2)NN (stereo not drawn) | inactive | 
18 | Cc1nc2ccccc2s1 | inactive | 
19 | Nc1ccc(S(=O)(=O)O)c(N)c1 | inactive | 
20 | NC(=O)Nc1ccc(Cl)cc1 | inactive | 

Row | SMILES | Potency | activity change, negative = cytotoxicity
21 | O=Cc1c(Cl)cccc1Cl | inactive | 
22 | CO[Si](C)(OC)OC | inactive | 
23 | O=S1OCCO1 | inactive | 
24 | CCCOC(=O)c1ccc(N)cc1 | inactive | 
25 | O=C(O)Cc1ccc(-c2ccccc2)cc1 | inactive | 
26 | OCC1CC=CCC1 (stereo not drawn) | inactive | 
27 | C=CCCCCCCCCCCCCCCCC |  | -0.26% [at 8.39 µM] (inactive)
28 | C=CCOC(=O)/C=C\C(=O)OCC=C | inactive | 
29 | Cc1oncc1C(=O)Nc1ccc(C(F)(F)F)cc1 | inactive | 
30 | CC(C)CCCCCOC(=O)CCCCC(=O)OCCCCCC(C)C | inactive | 
31 | CC(=O)N(c1onc(C)c1C)S(=O)(=O)c1ccc(N)cc1 | inactive | 
32 | OC(CCCN1CCCCC1)(c1ccccc1)c1ccccc1 | inactive | 
33 | CCn1cc(C(=O)O)c(=O)c2cc(F)c(N3CCNCC3)nc21 | inactive | 
34 | C[N+](C)(C)CCOC(N)=O | inactive | 
35 | CCCOCCOCCO | inactive | 
36 | CCCCCCCCCCCCCCCCBr |  | 0.981% [at 19 µM] (inactive)
37 | c1ccc(COCc2ccccc2)cc1 | inactive | 
38 | CN1CCN(c2c(F)cc3c(=O)c(C(=O)O)cn4c3c2OCN4C)CC1 |  | 0.0729% [at 19 µM] (inactive)
39 | O=C1OCCN1/N=C/c1ccc([N+](=O)[O-])o1 | inactive | 

Molecular target: Progesterone receptor (Homo sapiens) (UniProt P06401)
Sequence (P06401 whole entry, looked up): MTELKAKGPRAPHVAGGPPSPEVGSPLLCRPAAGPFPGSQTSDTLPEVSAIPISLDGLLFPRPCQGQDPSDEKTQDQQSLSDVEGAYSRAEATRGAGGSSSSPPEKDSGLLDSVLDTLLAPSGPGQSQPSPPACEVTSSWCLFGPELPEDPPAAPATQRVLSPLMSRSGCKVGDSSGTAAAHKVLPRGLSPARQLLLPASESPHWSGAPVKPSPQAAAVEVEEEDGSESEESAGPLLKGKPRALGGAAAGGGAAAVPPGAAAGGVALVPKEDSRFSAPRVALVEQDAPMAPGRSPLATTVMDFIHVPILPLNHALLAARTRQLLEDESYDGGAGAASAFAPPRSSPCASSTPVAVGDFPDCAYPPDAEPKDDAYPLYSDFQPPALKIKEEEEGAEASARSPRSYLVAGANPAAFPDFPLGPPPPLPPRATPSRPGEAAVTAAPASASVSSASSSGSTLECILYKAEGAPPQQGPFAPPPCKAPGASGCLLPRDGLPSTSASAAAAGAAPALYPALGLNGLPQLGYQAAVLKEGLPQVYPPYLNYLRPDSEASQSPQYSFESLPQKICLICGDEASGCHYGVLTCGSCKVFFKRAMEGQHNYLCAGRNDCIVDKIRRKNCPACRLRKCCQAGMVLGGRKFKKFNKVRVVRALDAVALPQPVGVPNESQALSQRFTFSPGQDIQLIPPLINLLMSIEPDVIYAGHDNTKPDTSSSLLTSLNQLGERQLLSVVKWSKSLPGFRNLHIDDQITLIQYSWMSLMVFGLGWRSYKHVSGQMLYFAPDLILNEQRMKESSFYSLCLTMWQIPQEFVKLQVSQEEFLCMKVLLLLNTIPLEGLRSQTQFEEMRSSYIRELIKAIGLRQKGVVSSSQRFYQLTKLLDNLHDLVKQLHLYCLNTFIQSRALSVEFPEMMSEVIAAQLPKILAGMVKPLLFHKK
Assay: qHTS assay to identify small molecule agonists of the progesterone receptor (PR) signaling pathway (AID 1346784; calls by dose curve; further: potency means the concentration at half of the fitted maximal effect)
Settings: PR-UAS-bla HEK293T, beta-lactamase FRET ratio, 16 h; series mostly up to 92.4 µM
Outline: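 The screen uses PR-UAS-bla HEK 293T cells in charcoal-stripped serum (2%). Compounds are applied for 16 hr at 37C after a 6 hr pre-incubation, and reporter activity is detected with a FRET beta-lactamase substrate after 2 hr at room temperature.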

Row | SMILES | Potency | activation
40 | Nc1nc(Cl)nc2c1ncn2[C@@H]1O[C@H](CO)[C@@H](O)[C@@H]1F | inactive | 
41 | CN1Cc2cc(C(=O)N3CCC(C4CCNCC4)CC3)ccc2N[C@@H](CC(=O)O)C1=O | inactive | 
42 | O=C(NCCCN1CCOCC1)c1ccc(Cl)cc1 | inactive | 
43 | COc1cc2[nH]c(=O)[nH]c(=O)c2cc1OC | inactive | 
44 | C=CC(=O)NCOCC(C)C | inactive | 
45 | CC(C)(CCl)c1ccccc1 | inactive | 
46 | CC(=O)Nc1ccccc1C | inactive | 
47 | CC(CCO)CCc1ccccc1 (stereo not drawn) | inactive | 
48 | CC#N | inactive | 
49 | CN1CCCN=C1/C=C/c1cccs1 | inactive | 
50 | COC(=O)c1cc(S(N)(=O)=O)ccc1OC | inactive | 
51 | CO[C@H]1O[C@H](CO)[C@@H](O)[C@H](O)[C@H]1O | inactive | 
52 | CCCCN(CCCC)C(=S)SSC(=S)N(CCCC)CCCC | inactive | 
53 | COC(=O)c1cc(Cl)ccc1NS(=O)(=O)C(F)(F)F | inactive | 
54 | CC1(C)C(=O)N(Br)C(=O)N1Cl | inactive | 
55 | N#C[C@@H]1C[C@@H]2C[C@@H]2N1C(=O)[C@@H](N)C12CC3CC(CC(O)(C3)C1)C2 | inactive | 
56 | CC(CCc1ccc2c(c1)OCO2)NN (stereo not drawn) | inactive | 
57 | Cc1nc2ccccc2s1 | inactive | 
58 | Nc1ccc(S(=O)(=O)O)c(N)c1 | inactive | 
59 | NC(=O)Nc1ccc(Cl)cc1 | inactive | 

Row | SMILES | Potency | activation
60 | O=Cc1c(Cl)cccc1Cl | inactive | 
61 | CO[Si](C)(OC)OC | inactive | 
62 | O=S1OCCO1 | inactive | 
63 | CCCOC(=O)c1ccc(N)cc1 | inactive | 
64 | O=C(O)Cc1ccc(-c2ccccc2)cc1 | inactive | 
65 | OCC1CC=CCC1 (stereo not drawn) | inactive | 
66 | C=CCCCCCCCCCCCCCCCC | 733 nM (active) | 
67 | C=CCOC(=O)/C=C\C(=O)OCC=C | inactive | 
68 | Cc1oncc1C(=O)Nc1ccc(C(F)(F)F)cc1 | inactive | 
69 | CC(C)CCCCCOC(=O)CCCCC(=O)OCCCCCC(C)C | inactive | 
70 | CC(=O)N(c1onc(C)c1C)S(=O)(=O)c1ccc(N)cc1 | inactive | 
71 | OC(CCCN1CCCCC1)(c1ccccc1)c1ccccc1 | inactive | 
72 | CCn1cc(C(=O)O)c(=O)c2cc(F)c(N3CCNCC3)nc21 | inactive | 
73 | C[N+](C)(C)CCOC(N)=O | inactive | 
74 | CCCOCCOCCO | inactive | 
75 | CCCCCCCCCCCCCCCCBr |  | 1.24% [at 19 µM] (inactive)
76 | c1ccc(COCc2ccccc2)cc1 | inactive | 
77 | CN1CCN(c2c(F)cc3c(=O)c(C(=O)O)cn4c3c2OCN4C)CC1 |  | 1.06% [at 19 µM] (inactive)
78 | O=C1OCCN1/N=C/c1ccc([N+](=O)[O-])o1 | inactive | 
